Abeta rescue: qHTS for compounds that reverse cellular toxicity of Amyloid beta (A-beta) peptide in yeast: Primary Screen; yeast expressing A-beta42, growth rescue, OD600, 48 h; response scale: 0% DMSO, 100% iron-clioquinol control; Potency, µM (titrated, usually from 46.1 µM), hits mostly activators; actives 0.063% (n = 410,000); further: potency means the concentration at half of the fitted maximal effect; nearly all actives have a fitted effect of over 55% in size
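Growth rescue measured by 600 nm absorbance after 48 h yeast culture at 30 C with compound. Values normalized between DMSO and an equimolar ferric chloride plus clioquinol control.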
PTHR1 agonist: qHTS for PTHR1 Agonists: Primary Screen; Parathyroid hormone/parathyroid hormone-related peptide receptor (Homo sapiens), Q03431; HEK293 GP2 PTHR1 cells, GloSensor cAMP luminescence, 1 h; Potency, µM (titrated, usually from 115 µM), for the others: at the highest dose activation, usual class: activators; actives 0.075% (n = 410,000); further: potency means the concentration at half of the fitted maximal effect; nearly all actives have a fitted effect of over 55% in size
Target sequence (Q03431 whole entry, looked up): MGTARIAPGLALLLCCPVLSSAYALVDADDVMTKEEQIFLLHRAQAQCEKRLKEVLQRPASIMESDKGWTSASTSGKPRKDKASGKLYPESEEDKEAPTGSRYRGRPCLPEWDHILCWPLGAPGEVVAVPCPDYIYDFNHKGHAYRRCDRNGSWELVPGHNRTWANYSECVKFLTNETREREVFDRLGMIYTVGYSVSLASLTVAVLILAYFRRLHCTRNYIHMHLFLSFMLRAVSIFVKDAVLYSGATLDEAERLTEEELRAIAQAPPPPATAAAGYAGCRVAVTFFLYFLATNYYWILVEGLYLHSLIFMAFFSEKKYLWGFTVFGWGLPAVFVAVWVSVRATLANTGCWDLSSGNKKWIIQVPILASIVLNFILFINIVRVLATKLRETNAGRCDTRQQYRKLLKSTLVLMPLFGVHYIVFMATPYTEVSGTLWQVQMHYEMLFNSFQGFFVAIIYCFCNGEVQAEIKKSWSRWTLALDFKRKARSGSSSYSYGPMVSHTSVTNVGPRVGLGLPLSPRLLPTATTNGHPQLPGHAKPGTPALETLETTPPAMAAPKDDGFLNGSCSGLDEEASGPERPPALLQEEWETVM
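HEK-293-derived GP2 cells expressing PTHR1 and a GloSensor cAMP reporter, 3,000/well, plated overnight, given luciferin plus IBMX (each 0.5 mM as added) for 1 h at 37 °C, then compound for 1 h at 37 °C. Luminescence was read after 15 min at room temperature.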
TDP-43 yeast inh: qHTS of TDP-43 Inhibitors; TDP-43 expressing yeast growth rescue, BacTiter-Glo, 24 h; actives 1.8% (n = 410,000); Potency, µM (top dose mostly 46.1 µM), inactives show at the top dose growth rescue (activation), most hits filed as activators; further: potency means the concentration at half of the fitted maximal effect; % of control where 0% means no effect; nearly all actives have a fitted effect of over 50% in size
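Readout is BacTiter-Glo luminescence of cell growth, so inhibitors register as activators. TDP-43-expressing yeast at OD600=0.02 in galactose medium, after raffinose pregrowth to mid-log, were incubated with compound for 24 hr at 30 deg C.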
LDHA block: qHTS assay for inhibitors of human lactate dehydrogenase | L-lactate dehydrogenase A chain (Homo sapiens), P00338 | purified LDHA, NADH/diaphorase-resazurin fluorescence; stronger effect = lower value | activity change, % (values are at about 110 or 230 µM) | actives 0.15% (n = 480,000) | AID 1347041, 2019; in the data active means activity change below about -30%; inconclusive means mostly about -25% to -30%;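 further: plate controls were DMSO wells for no effect and wells without enzyme for full effect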
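Human LDH5 at 2 nM final in Tris HCl pH 7.4 with 0.06 mM NADH and 0.2 mM pyruvate, reacted 5 minutes at room temperature. Remaining NADH coupled via diaphorase/resazurin; resorufin fluorescence read at 0 and 20 minutes, normalized to enzyme-free and DMSO wells.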
aSyn yeast inh: qHTS of alpha-syn Inhibitors; Potency, µM (doses to about 46.1 µM), for the others: top-dose growth rescue (activation), usual class: activators; actives 0.14% (n = 370,000); AID 652106, 2013; Yeast expressing alpha-synuclein, growth rescue, BacTiter-Glo, 24 h; further: potency means the concentration at half of the fitted maximal effect; % of control where 0% means no effect; nearly all actives have a fitted effect of over 65% in size
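Rescue of yeast growth: cells expressing toxic alpha-synuclein, induced in galactose at OD600 0.02, incubated with compound 24 h at 30 C. ATP luminescence quantified growth; inhibitors of toxicity appear as activators.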
FUS yeast rescue: qHTS for Suppressors of FUS Proteinopathy: Primary screen using FUS-linked yeast assay; AID 1347120, 2019; S. cerevisiae FUS-expressing, growth rescue, OD600, 24 h; actives 0.24% (n = 390,000); Potency, µM (titrated, usually from 76.6 µM), usual class: activators;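 further: potency means the concentration at half of the fitted maximal effect; plate controls were DMSO vehicle for no effect and reference control for full effect; nearly all actives have a fitted effect of over 55% in size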
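S. cerevisiae expressing FUS from galactose induction served as the toxicity model. Growth after 24hr at 30C, read as absorbance at 600 nm, indicates suppression of toxicity; compounds dosed at several concentrations.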
An asterisk follows results filed as active; i = inactive; ? = inconclusive; . = no result shown; ! = a repeat was not active; [ ] = dose if it differs, or a comment. Compounds with a hit are over-represented: about 1.9% of the library has one in this group of screens. Unless noted, the call rests on the fitted dose curve; in most records, active means well fitted curve in the direction sought with a large enough effect; inconclusive means small, poorly fitted or top-dose-only effect, or another doubt; inactive means no such curve, though single readings can be large; an effect the other way counts as inactive or inconclusive.

SMILES | Abeta rescue | PTHR1 agonist | TDP-43 yeast inh | LDHA block | aSyn yeast inh | FUS yeast rescue
Cc1ccc(NCSc2ccc(Cl)cc2)cc1 | ? | -20% | 7.1µM* | -3 | 11% | i
CCN(CC)CC(=O)Nc1cc(N(C)C)nc2ccccc12 | i | i | -2% | -33* | -2% | ?
Fc1ccccc1CN1CCc2ccccc2C1 | . | . | . | -1 | . | .
Cc1c(Cl)cccc1NC(=S)NCCc1ccc(C(F)(F)F)cc1 | ? | -3% | 14µM* | -2 | -1% | i
O=C(CN1CCCC1)Nc1ccccc1Sc1ccccc1 | i | i | 13% | -3 | 8% | i
CCCCC(=O)Nc1cccc(NC(=O)c2cccc3c(Br)cccc23)c1 | . | . | . | -10 | . | .
O=C(/C=C/c1ccc2c(c1)OCO2)c1ccco1 | i | -28% | 16µM* | -6 | 10% | .
CC(C)OC1=CC(=O)OC(c2cccc(Cl)c2)C1 (stereo not given) | i | i | 22µM* | 0 | 12% | i
Cc1ccc(-c2nc3cc(C)c(Br)c(C)n3c2CC2CCCCC2)cc1 | i | -24% | 16% | -8 | -10% | i
CCCN(CC1CC1)C(=S)Nc1ccc(Oc2ccccc2)cc1 | i | -8% | 20µM* | 4 | 0% | .
COc1c(F)cccc1C1=CC(=O)C[C@H](c2ccc(F)cc2)C1 | i | -29% | 18µM* | -3 | 5% | i
CN(C)CCCNC(=O)c1cc2cc(F)ccc2[nH]1 | . | . | . | 3 | . | .
COC(=O)Cn1ccc2cc(S(=O)(=O)N3CCCCCC3)ccc21 | i | ? | 16µM*! | 0 | 11% | i
O=C(C1CCN(S(=O)(=O)Cc2ccccc2)CC1)N1CCN(c2ccc(F)cc2)CC1 | i | -13% | 22µM* | -1 | . | i
O=C(Nc1cccc2ccccc12)/C(Cl)=C/c1ccccc1 | i | -93% | 16µM* | -3 | -9% | i
C#CCOCCOCCOCCNc1nc(N2CCN(C(=O)CCCCCCCCCCNC(=O)[C@H](CCCCN)n3cc(C[C@@H](C)CC)nn3)CC2)nc(N2CCN(C(=O)CCCCCCCCCCNC(=O)[C@@H]([C@H](C)O)n3cc(C)nn3)CC2)n1 | i | -38% | 32% | 1 | -60% | ?
CCOC(=O)[C@@H]1[C@H]2COc3ccc(Br)cc3[C@@H]2N2C(=O)N(c3ccccc3)C(=O)[C@@]12C | i | ? | 35µM* | -1 | ? | i
CC(=O)N(O)c1ccc(C=Cc2ccccc2)cc1 | i | -22% | 14µM* | 6 | 2% | i
C[C@@H]1CN([C@@H](C)CO)C(=O)CCCn2nncc2CO[C@H]1CN(C)C | i | -20% | 17% | -5 | -6% | i
Cc1nc(-c2ccc(F)cc2)sc1CCNC(=O)c1ccco1 | i | i | 26% | -4 | . | i
COC(=O)c1ccc(COc2ccc(OCc3ccccc3)cc2)o1 | . | . | . | 7 | . | .
O=C(Nc1nc2c(s1)CCc1ccccc1-2)c1ccco1 | i | -16%[57.5 µM] | 13µM* | 9 | -10% | i
Cc1nc2ccc(NS(=O)(=O)c3c(F)cccc3F)cc2s1 | i | -6% | 5% | -7 | 6% | i
Fc1ccc(Cn2nnnc2C(c2ccc(Cl)cc2)N2CCSCC2)cc1 (stereo not given) | i | -23% | 35µM* | -5 | 10% | i
Cc1ccc(NC(=O)Nc2cccs2)c(Cl)c1 | i | -27% | 13µM* | -3 | -19% | i
SMILES | Abeta rescue | PTHR1 agonist | TDP-43 yeast inh | LDHA block | aSyn yeast inh | FUS yeast rescue
CCNc1nc(SCC(=O)NC(=O)NC)nc2ccccc12 | . | . | . | 6 | . | .
COc1ccc(-c2nc3nc(C)cc(Nc4ccccc4C)n3n2)cc1 | . | . | . | 5 | . | .
COC(=O)C(C)Oc1ccc2c(-c3ccccc3)cc(=O)oc2c1 (stereo not given) | . | . | . | -32* | . | .
Cc1c(CC(=O)N2CCC(O)(c3ccc(Cl)cc3)CC2)c(=O)oc2c(C)c(O)ccc12 | . | . | . | 8 | . | .
Cc1cccc(C(=O)OC(C)C(=O)N2CCc3ccccc3C2)c1C (stereo not given) | i | -7% | 18µM* | 1 | 6% | .
OCCNc1ncnc2c1c(-c1ccccc1)c(-c1ccccc1)n2Cc1ccco1 | i | -28% | -14% | 6 | 13µM* | i
CCOc1ccc(C(=O)Nc2cccc(C)n2)cc1 | i | -21% | -7% | -6 | -13% | i
CC1(c2ccc3c(c2)OCCO3)NC(=O)N(CC(=O)c2cn(CCC#N)c3ccccc23)C1=O (stereo not given) | . | . | . | 2 | . | .
COc1cccc(CC(=O)Nc2ccc3nc(Nc4cccc(C(F)(F)F)c4)cc(C)c3c2)c1 | i | -5% | 28% | -1 | . | i
Cc1ccc(S(=O)(=O)Nc2ccc3c(c2)C(=O)N([C@H](C)CO)C[C@H](C)[C@H](CN(C)C(=O)Nc2cccc4ccccc24)OCCCC[C@@H](C)O3)cc1 | i | -29% | ? | 11 | 6% | 13µM*
CCOc1ccc(Cl)cc1-c1cc(C(=O)NCc2ccccc2)[nH]n1 | i | i | ? | -6 | 27% | ?
COC(=O)COc1ccc2c(C)c(-c3ccc(OC)c(OC)c3)c(=O)oc2c1 | . | . | . | 3 | . | .
CC(=C/c1ccccc1)/C=N/n1c(-c2ccco2)n[nH]c1=S | i | -5% | 11µM* | 0 | . | i
CCC(C)Cn1c(/C=C/c2ccccc2)nc2ccccc21 (stereo not given) | i | -35% | 14µM* | -1 | . | i
C=Cc1ccc(CC2(C)C(=O)Nc3ccc(Cl)cc32)cc1 (stereo not given) | ? | -7% | 0% | 8 | ? | i
Cc1ccc(OCCSc2nnc(-c3cccs3)n2C)cc1 | i | -10%[57.5 µM] | 13µM* | -4 | 6% | i
CCc1nnc2sc(-c3ccc(NC(=O)C(c4ccccc4)c4ccccc4)cc3)nn12 | . | . | . | 2 | . | .
Cc1nc(C)c(CCC(=O)Nc2ccccc2Cl)c(=O)[nH]1 | . | . | . | -1 | . | .
CC(NC(=O)CCSc1ccc(Cl)cc1)c1ccccc1 (stereo not given) | . | . | . | -6 | . | .
N#Cc1ccc(CNc2cccc(Br)c2)c(F)c1 | . | . | . | -4 | . | .
NNC(=O)c1cc2cc(Oc3ccccc3)ccc2[nH]1 | i | -22% | 10µM* | -5 | 1% | i
COC(=O)c1ccc(-n2c(CCC(=O)O)ccc2-c2ccc(C)cc2)cc1 | i | -25% | -13% | -6 | 21% | i
CC1C=CC(C)C(C(=O)O)C1C(=O)O (stereo not given) | i | i | -7% | 2 | -1% | i

Assay outcomes from PubChem BioAssay.
